Measurements as given in PubChem BioAssay (EPA / NIEHS).
Values joined by “and” are separate entries in the source; they are usually repeats but may differ in a detail not shown here. Equal values may be shown once. Results filed as inconclusive are left out. More than one record can exist for a structure, and the calls need not agree. Active and inactive are the calls of the source. Rule for the calls: active = hit-call score of the fitted dose curve at least 0.9, where 1 is the maximum; inconclusive = response in the unintended direction; inactive = score below 0.9.

How the values were obtained:
[1] = biological target: zebrafish Thyroid Hormone Receptor alpha (TRa), thraa (gene 30670) (UniProt Q98867); test: ATG_zfTRa_XSP1: Attagene TRANS-FACTORIAL Multi-Species (XSP1) HepG2 Assay for zebrafish Thyroid Hormone Receptor alpha (TRa) (AID 2283807)
Summary of the method: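 Reporter transcripts driven by a chimeric zebrafish TRa–Gal4 protein were measured by RT-PCR with fluorescent labelling and capillary electrophoresis. These came from transiently transfected HepG2 cells after 24 h chemical exposure, with 3 nM 6-alpha-fluorotestosterone added; baseline was DMSO.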

[2] = biological target: human Thyroid hormone Receptor beta (TRb), THRB (gene 7068) (UniProt P10828); test: ATG_hTRb_XSP1: Attagene TRANS-FACTORIAL Multi-Species (XSP1) HepG2 Assay for human Thyroid hormone Receptor beta (TRb) (AID 2283808)
Description: (§1) ATG_XSP1_multi-species_TRANS is a cell-based, multiplexed assay created by modifying the existing Attagene TRANS-FACTORIAL system to include a panel of nuclear receptors from some or all the following species: human (Homo sapiens), mouse (Mus musculus), frog (Xenopus laevis), zebrafish (Danio rerio), chicken (Gallus gallus), and turtle (Chrysemys picta). The ECOTOX-FACTORIAL format uses HepG2, a human liver cell line, with measurements taken at 24 hours after chemical dosing in a 24-well plate. Xsp1 included 3 nM 6-alpha-fluorotestosterone to partially stimulate the androgen receptor.ATG_hTRb_XSP1 is one of 29 assay components measured or calculated from the ATG_XSP1_multi-species_TRANS assay. It is designed to make measurements of mRNA induction, a form of inducible reporter, as detected with fluorescence intensity signals by Reverse transcription polymerase chain reaction (RT-PCR) and Capillary electrophoresis technology.The assay endpoint ATG_hTRb_XSP1 was analyzed in the positive analysis fitting direction relative to DMSO as the negative control and baseline of activity. […] Furthermore, this assay endpoint can be referred to as a primary readout, because this assay has produced multiple assay endpoints where this one serves a reporter gene function. […]

[3] = biological target: zebrafish Thyroid Hormone Receptor beta (TRb), thrb (gene 30607) (UniProt Q9PVE4); test: ATG_zfTRb_XSP1: Attagene TRANS-FACTORIAL Multi-Species (XSP1) HepG2 Assay for zebrafish Thyroid Hormone Receptor beta (TRb) (AID 2283809)
Summary of the method: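 HepG2 cells transiently transfected with multiplexed GAL4-UAS reporter units expressing chimeric zebrafish TRb–Gal4. Dosed 24 h with 3 nM 6-alpha-fluorotestosterone present; reporter mRNA measured by RT-PCR, HpaI digestion and capillary electrophoresis; gain of signal versus DMSO.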

[4] = ATG_XTT_Cytotoxicity_XSP1: Cytotoxicity Assessment in the Attagene TRANS-FACTORIAL Multi-Species (XSP1) HepG2 Assay (AID 2283810)
Summary of the method: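 XTT viability readout taken at 24 hours post-dosing in HepG2 liver cells co-treated with 3 nM 6-alpha-fluorotestosterone. Signal loss relative to DMSO controls reflects cytotoxicity.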

[5] = ATG_M_06_XSP2: Attagene TRANS-FACTORIAL Multi-Species (XSP2) HepG2 Assay for M06 Transcription Factor (Internal Marker) (AID 2283811);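 note: internal background marker reporter mRNA measured by RT-PCR and capillary electrophoresis; hits are increases in signal above the DMSO baseline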
Summary of the method: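 Cells of the human liver line HepG2 carried transfected reporter transcription units and were treated for 24 h. Induced reporter transcripts were detected by fluorescence after RT-PCR and capillary electrophoresis, with activity fitted in the gain direction against DMSO.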

[6] = biological target: GAL4 Transcription Factor (Internal Marker), GAL4 (gene 855828) (UniProt P04386); test: ATG_GAL4_XSP2: Attagene TRANS-FACTORIAL Multi-Species (XSP2) HepG2 Assay for GAL4 Transcription Factor (Internal Marker) (AID 2283814);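 note: GAL4 reporter mRNA background control in MRTU transfected cells not a receptor target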
Summary of the method: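 Background-control readout: gain-of-signal fitted against DMSO. After 24 h exposure of transfected HepG2 (MRTU, GAL4-UAS reporters; 3 nM 6-alpha-fluorotestosterone, 1.5 nM norgestrel present), transcripts quantified by RT-PCR and capillary electrophoresis fluorescence.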

[7] = biological target: zebrafish Estrogen Receptor (ER1), esr1 (gene 259252) (UniProt P57717); test: ATG_zfER1_XSP2: Attagene TRANS-FACTORIAL Multi-Species (XSP2) HepG2 Assay for zebrafish Estrogen Receptor (ER1) (AID 2283816)
Summary of the method: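 After 24 h compound exposure, RNA from transfected HepG2 cells was reverse-transcribed and reporter transcripts resolved by capillary electrophoresis. The TRANS format reads exogenous zebrafish ER1-Gal4 chimera activity on GAL4-UAS elements; gain of signal against DMSO.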

[8] = test system: turtle Estrogen Receptor (ERa), gene 101933533; test: ATG_trERa_XSP2: Attagene TRANS-FACTORIAL Multi-Species (XSP2) HepG2 Assay for turtle Estrogen Receptor (ERa) (AID 2283812);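 note: actives raise reporter signal above DMSO so AC50 reflects agonist activity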
Summary of the method: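 Readout is reporter mRNA quantified by RT-PCR with capillary electrophoresis after 24 h compound exposure, increase relative to DMSO. Uses transiently transfected human HepG2 liver cells carrying a chimeric turtle ERa-Gal4 receptor driving GAL4-UAS reporters.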

[9] = biological target: Estrogen receptor beta (Homo sapiens) (UniProt Q92731); test: ATG_hERb_XSP2: Attagene TRANS-FACTORIAL Multi-Species (XSP2) HepG2 Assay for human Estrogen Receptor (ERb) (AID 2283813);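 note: actives raise reporter mRNA above DMSO so AC50 reflects agonist induction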
Description: as §1, with “ATG_XSP2_multi-species_TRANS” for “ATG_XSP1_multi-species_TRANS”, “Xsp2” for “Xsp1”, “6-alpha-fluorotestosterone and 1.5 nM norgestrel” for “6-alpha-fluorotestosterone”, “to” for “to partially”, “receptor.ATG_hERb_XSP2” for “receptor.ATG_hTRb_XSP1”, “ATG_hERb_XSP2” for “ATG_hTRb_XSP1”

[10] = test system: turtle Androgen Receptor (AR), gene 101947425; test: ATG_trAR_XSP2: Attagene TRANS-FACTORIAL Multi-Species (XSP2) HepG2 Assay for turtle Androgen Receptor (AR) (AID 2283815);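 for AC50: reporter mRNA from a Gal4 chimera of turtle AR measured by RT-PCR; potency for gain of reporter signal meaning activation above DMSO baseline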
Summary of the method: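 Reporter transcripts were quantified via RT-PCR and capillary electrophoresis and fitted upward against DMSO. Transiently transfected human HepG2 cells carrying NR-Gal4 chimeras were exposed 24 h, with 3 nM 6-alpha-fluorotestosterone plus 1.5 nM norgestrel added.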

GAL4 Transcription Factor (Internal Marker), GAL4 (gene 855828), sequence (P04386 whole entry, looked up, the tested form may be a part): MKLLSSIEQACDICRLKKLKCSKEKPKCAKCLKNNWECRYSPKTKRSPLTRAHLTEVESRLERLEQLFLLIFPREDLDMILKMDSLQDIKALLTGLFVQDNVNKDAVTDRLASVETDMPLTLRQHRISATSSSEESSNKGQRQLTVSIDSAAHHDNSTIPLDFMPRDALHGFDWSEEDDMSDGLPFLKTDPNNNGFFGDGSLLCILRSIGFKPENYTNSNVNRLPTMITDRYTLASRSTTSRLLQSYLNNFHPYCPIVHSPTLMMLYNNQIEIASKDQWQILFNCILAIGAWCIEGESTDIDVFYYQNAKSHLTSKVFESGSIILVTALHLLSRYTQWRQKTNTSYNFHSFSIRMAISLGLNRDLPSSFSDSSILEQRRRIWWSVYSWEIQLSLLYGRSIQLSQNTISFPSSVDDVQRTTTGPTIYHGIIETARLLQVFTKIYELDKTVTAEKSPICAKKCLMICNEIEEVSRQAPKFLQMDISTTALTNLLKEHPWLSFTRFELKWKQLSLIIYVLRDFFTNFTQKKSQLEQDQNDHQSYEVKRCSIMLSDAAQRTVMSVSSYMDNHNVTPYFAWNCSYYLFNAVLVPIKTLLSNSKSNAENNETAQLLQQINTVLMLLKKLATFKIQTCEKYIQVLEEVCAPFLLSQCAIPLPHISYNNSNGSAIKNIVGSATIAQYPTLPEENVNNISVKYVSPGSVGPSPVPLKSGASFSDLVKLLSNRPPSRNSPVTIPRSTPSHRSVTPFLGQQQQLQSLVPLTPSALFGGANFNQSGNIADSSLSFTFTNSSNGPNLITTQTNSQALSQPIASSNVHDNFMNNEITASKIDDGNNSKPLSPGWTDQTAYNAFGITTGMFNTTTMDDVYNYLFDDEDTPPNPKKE
zebrafish Estrogen Receptor (ER1), esr1 (gene 259252), sequence (P57717 whole entry, looked up, the tested form may be a part): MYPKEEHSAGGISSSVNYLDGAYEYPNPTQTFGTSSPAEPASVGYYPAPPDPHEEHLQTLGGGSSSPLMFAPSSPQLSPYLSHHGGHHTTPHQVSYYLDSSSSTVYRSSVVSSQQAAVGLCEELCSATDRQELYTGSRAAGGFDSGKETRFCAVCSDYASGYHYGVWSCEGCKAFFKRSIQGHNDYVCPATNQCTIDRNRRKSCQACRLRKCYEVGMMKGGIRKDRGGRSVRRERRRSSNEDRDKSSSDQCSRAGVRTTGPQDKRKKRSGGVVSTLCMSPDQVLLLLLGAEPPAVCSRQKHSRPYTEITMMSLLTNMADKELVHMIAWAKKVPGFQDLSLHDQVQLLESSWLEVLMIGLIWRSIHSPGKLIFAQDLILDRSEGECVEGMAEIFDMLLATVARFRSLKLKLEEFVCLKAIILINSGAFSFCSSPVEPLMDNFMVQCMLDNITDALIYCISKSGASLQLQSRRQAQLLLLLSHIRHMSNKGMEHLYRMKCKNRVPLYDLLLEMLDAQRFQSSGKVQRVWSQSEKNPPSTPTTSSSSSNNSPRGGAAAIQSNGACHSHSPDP
human Thyroid hormone Receptor beta (TRb), THRB (gene 7068), sequence (P10828 whole entry, looked up): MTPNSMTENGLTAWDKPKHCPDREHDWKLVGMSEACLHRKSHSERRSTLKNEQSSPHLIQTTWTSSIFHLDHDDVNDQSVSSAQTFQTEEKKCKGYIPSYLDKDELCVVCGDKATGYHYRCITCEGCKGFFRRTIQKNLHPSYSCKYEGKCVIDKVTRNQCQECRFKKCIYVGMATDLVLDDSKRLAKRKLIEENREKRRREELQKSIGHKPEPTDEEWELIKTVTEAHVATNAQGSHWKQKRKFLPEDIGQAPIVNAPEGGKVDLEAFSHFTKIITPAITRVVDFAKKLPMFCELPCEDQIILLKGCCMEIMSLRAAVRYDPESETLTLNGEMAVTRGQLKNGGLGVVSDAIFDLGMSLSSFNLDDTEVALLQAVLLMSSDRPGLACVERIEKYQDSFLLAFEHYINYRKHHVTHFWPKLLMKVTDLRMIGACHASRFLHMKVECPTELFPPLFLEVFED
Estrogen receptor beta (Homo sapiens), sequence (Q92731 whole entry, looked up): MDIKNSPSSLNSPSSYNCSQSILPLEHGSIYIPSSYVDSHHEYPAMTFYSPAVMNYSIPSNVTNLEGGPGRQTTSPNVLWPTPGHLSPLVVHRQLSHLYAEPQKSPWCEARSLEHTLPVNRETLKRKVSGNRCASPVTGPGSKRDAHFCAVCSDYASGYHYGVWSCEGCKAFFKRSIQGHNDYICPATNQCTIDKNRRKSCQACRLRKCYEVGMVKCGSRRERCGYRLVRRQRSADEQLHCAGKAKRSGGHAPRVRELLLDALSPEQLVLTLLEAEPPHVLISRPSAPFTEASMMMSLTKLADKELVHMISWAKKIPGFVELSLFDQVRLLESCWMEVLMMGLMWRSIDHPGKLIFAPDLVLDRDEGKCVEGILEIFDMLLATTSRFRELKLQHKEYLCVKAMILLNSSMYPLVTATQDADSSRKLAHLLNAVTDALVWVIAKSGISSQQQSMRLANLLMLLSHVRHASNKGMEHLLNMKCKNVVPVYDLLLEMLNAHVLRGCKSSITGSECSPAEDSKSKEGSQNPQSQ
zebrafish Thyroid Hormone Receptor alpha (TRa), thraa (gene 30670), sequence (Q98867 whole entry, looked up, the tested form may be a part): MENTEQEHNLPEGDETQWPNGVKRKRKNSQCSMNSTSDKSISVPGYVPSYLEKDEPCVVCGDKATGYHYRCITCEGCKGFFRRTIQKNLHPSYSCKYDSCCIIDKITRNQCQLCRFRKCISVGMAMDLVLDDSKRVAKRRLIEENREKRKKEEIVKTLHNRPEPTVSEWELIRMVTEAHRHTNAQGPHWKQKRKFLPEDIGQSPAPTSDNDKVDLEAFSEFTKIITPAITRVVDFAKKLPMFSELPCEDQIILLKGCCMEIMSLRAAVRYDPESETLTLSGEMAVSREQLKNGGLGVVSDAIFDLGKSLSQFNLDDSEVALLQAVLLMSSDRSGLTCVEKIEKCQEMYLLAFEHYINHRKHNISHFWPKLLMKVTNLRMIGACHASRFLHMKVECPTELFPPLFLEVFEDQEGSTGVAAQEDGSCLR
zebrafish Thyroid Hormone Receptor beta (TRb), thrb (gene 30607), sequence (Q9PVE4 whole entry, looked up, the tested form may be a part): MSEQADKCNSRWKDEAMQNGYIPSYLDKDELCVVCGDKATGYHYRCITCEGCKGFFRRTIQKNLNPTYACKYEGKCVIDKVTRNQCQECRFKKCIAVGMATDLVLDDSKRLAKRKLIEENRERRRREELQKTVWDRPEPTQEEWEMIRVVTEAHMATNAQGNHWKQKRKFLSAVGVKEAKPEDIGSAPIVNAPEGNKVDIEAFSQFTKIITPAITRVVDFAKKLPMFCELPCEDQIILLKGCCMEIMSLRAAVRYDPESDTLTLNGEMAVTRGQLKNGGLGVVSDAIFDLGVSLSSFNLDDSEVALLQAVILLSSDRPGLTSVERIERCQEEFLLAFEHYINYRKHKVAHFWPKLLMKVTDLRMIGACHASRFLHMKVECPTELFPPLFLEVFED

CC/C(=C(\c1ccccc1)c1ccc(OCCN(C)C)cc1)c1ccccc1
outcome [1]: inactive
outcome [2]: inactive
outcome [3]: inactive
AC50 [4]: 26.1 µM (active)
outcome [5]: inactive

CCCCCC(=O)O[C@]1(C(C)=O)CC[C@H]2[C@@H]3CCC4=CC(=O)CC[C@]4(C)[C@H]3CC[C@@]21C
outcome [5]: inactive
outcome [6]: inactive
outcome [7]: inactive

CCCCCCCCOC(=O)c1ccc(O)cc1
outcome [5]: inactive
AC50 [8]: 17.1 µM (active) and 1.5 µM (active)
outcome [9]: inactive
AC50 [6]: 49.4 µM (active)
AC50 [10]: 33.4 µM (active)
outcome [10]: inactive
outcome [7]: inactive

CC(C)(C)c1ccc(S)cc1
outcome [5]: inactive
outcome [8]: inactive
outcome [6]: inactive
outcome [10]: inactive
outcome [7]: inactive

O=c1cc(-c2ccc(O)cc2)oc2cc(O)cc(O)c12
AC50 [8]: 1.51 µM (active)
outcome [8]: inactive
AC50 [7]: 2.58 µM (active) and 764 nM (active)

C#C[C@]1(O)CC[C@H]2[C@@H]3CCc4cc(O)ccc4[C@H]3CC[C@@]21C
outcome [1]: inactive
outcome [2]: inactive
outcome [3]: inactive
outcome [4]: inactive
outcome [5]: inactive
AC50 [8]: 6.94e-05 µM (active)
AC50 [7]: 2.55 nM (active)
